Results from PubChem BioAssay AID1209 (Sanford-Burnham Center for Chemical Genomics, 2008).
Screen size: about 190,000 compounds; about 810 (0.43%) were called active. Many of the other results were omitted from the sample, so actives are more common in it than they were. Unmarked numbers belong to inactive results. No stated cut-off is given here; in the data, active means inhibition above about 50%; inactive means the rest.

These compounds were tested against Mannose-6-phosphate isomerase (Homo sapiens) (UniProt P34949) (assay: MPI enzyme activity inhibition – biochemical, fluorescence intensity, coupled assay, primary screen (AID 1209;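 further: plate controls were DMSO vehicle for no effect and wells lacking substrate for full effect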)). Details: purified PMI enzyme, at 20 µM, active compounds read high.
Chain of Mannose-6-phosphate isomerase (Homo sapiens) (P34949 whole entry, looked up): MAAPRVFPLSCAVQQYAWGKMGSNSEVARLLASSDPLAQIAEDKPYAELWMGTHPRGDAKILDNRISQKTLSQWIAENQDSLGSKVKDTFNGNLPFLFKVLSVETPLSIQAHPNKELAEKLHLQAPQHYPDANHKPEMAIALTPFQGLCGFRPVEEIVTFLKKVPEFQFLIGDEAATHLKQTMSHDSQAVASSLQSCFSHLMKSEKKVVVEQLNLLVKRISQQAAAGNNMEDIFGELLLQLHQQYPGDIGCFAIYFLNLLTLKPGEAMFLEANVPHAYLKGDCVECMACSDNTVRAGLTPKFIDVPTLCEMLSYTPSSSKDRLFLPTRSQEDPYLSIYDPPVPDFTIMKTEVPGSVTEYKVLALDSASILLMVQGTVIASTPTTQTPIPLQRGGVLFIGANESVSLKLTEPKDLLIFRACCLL

SMILES	inhibition
CCN1CCCC1CNS(=O)(=O)c1cccc(C(F)(F)F)c1 (stereo not given)	-14.5%
CCOC(=O)NC(=O)COC(=O)CNC(=O)c1cccc(OC)c1	-0.3%
CCOc1cccc(CNc2ccc(O)cc2)c1OCc1ccc(Cl)cc1Cl	40.3%
COc1ccc(N2CSC3=C(C#N)C(c4ccc(OC)c(OC)c4)CC(=O)N3C2)c(OC)c1 (stereo not given)	39.1%
NS(=O)(=O)c1ccc(NC(=O)COC(=O)/C=C/c2ccc([N+](=O)[O-])cc2)cc1	-1.2%
Fc1ccc(-c2nn3c(C4COc5ccccc5O4)nnc3s2)cc1 (stereo not given)	7.6%
CCN(CC)S(=O)(=O)c1ccc(OC)c(NC(=O)Cc2cccs2)c1	-11.3%
Clc1nssc1=Nc1ccc(Br)cc1	81.6% (active)
COc1cccc(CNc2ccc(N3CCC(C)CC3)cc2)c1OC	67.3% (active)
CN1C(=O)/C(=C/C=C2\SCCN2C)N(C)C1=S	45.3%
CCOC(=O)C(NC(=O)CC)(Nc1ccc(S(=O)(=O)Nc2ncccn2)cc1)C(F)(F)F (stereo not given)	0.5%
Fc1ccc(C2CCCN2Cc2nc(Cc3ccccc3)no2)cc1 (stereo not given)	-7%
O=C(COC(=O)c1cc(Cl)ccc1Cl)NCCN1C(=O)CSC1=O	0.7%
CC[n+]1ccc(C)c2cc(P(=O)(c3ccccc3)c3ccccc3)ccc21	-16%
Cc1cccc(CSc2nc3c(c(-c4cccs4)c2C#N)CN(C)CC3)c1	69.6% (active)
c1ccc2c(-c3nn[nH]n3)cccc2c1	-8.6%
C=CCn1c(COc2ccc3c(c2)CCCC3)nnc1SCC(=O)Nc1cccc(SC)c1	15%
Cc1snc(SCC(=O)c2ccc(Cl)cc2)c1C#N	56.7% (active)
COc1ccc(N2CCN(C(=O)c3ccc(F)cc3)CC2)c([N+](=O)[O-])c1	-4.8%
COc1cc(/C=N/Nc2nc(C)nc3c2cnn3-c2ccccc2)ccc1O	6.9%
COc1ccccc1N1CCN(Cc2ccc(O)c3ncccc23)CC1	55.7% (active)
COc1cc(/C=N/N=C(/C(=O)c2ccccc2)c2ccccc2)cc(OC)c1O	22%
Nc1ccc(Cc2ccc(N)c(O)c2)cc1O	5.5%
O=C(COC(=O)CCOc1ccccc1)Nc1ncc(Cl)cc1Cl	-1%
CCN=c1scc(-c2ccco2)n1/N=C/c1ccc(OC)c(O)c1	-0.4%

SMILES	inhibition
COc1cc(OC)cc(C(=O)NC(=S)Nc2cccnc2)c1	13.1%
CC(C)CC(C(=O)Nc1ccc2c(c1)OCCO2)N1C(=O)c2ccccc2C1=O (stereo not given)	-13.9%
CCOC(=O)CC1C(=O)NCCN1C(=O)c1ccc(F)cc1F (stereo not given)	-8.1%
CCOC(=O)c1c(N)sc(C(=O)OC)c1C	-6.6%
COc1ccccc1-c1nn2c(C3COc4ccccc4O3)nnc2s1 (stereo not given)	57.6% (active)
CCCn1c(=O)c2ccccc2n2c(SCCOc3ccc(C)cc3)nnc12	12.7%
CC(C)NC(=O)C1CCN(Cc2cnn(-c3ccccc3)c2-n2cccc2)CC1	-1.9%
O=[N+]([O-])c1c(NCCO)cc(N2CCCCC2)c2nonc12	57.8% (active)
CCOC(=O)c1ccc(CC(=O)c2ccc(O)c(O)c2O)o1	75% (active)
CCOC(=O)NC(=O)/C(C#N)=C\c1ccccc1	52.6% (active)
O=c1cc(O)c2sc(Nc3ccc(F)cc3)nc2[nH]1	69.8% (active)
FC(F)(F)c1cccc(NC(=S)N2CCN(c3ccccn3)CC2)c1	-17%
Oc1ccc2ccccc2c1/C=N/Nc1nnc(-c2ncc[nH]2)c2ccccc12	-2.3%
Cc1ccc(N2C(=O)C3Sc4[nH]c(=O)sc4C(c4ccccc4)C3C2=O)cc1 (stereo not given)	11.4%
CS(=O)(=O)N(CC(=O)Nc1ccc(S(=O)(=O)N2CCCC2)cc1)c1ccccc1F	2.4%
CCOC(=O)N1CCC(N2Cc3cccc(C(=O)Nc4cccc(F)c4)c3C2=O)CC1	-24.4%
CC(=O)NC(CCS(C)(=O)=O)C(=O)Nc1ccccc1 (stereo not given)	7.8%
Cc1ccc2cc(CN(CC3CCCO3)C(=S)NCc3ccco3)c(=O)[nH]c2c1 (stereo not given)	54.6% (active)
COc1ccc2c(c1)C(=O)N(c1ccccc1C)C(=O)C2(C)C	-9.2%
O=C(Nn1cnnc1)c1ccc(Br)s1	-17.3%
COc1cc(C(=O)O/N=C2/C=C(C)C(=O)C=C2C)cc(OC)c1OC	29.1%
Cc1cc2nc[nH]c2cc1[N+](=O)[O-]	4%
C/C(CC(=O)N1CCN(C=O)CC1)=N\NC(=O)c1cc2ccccc2cc1O	84.9% (active)
CCS(=O)(=O)c1ccc2oc(Nc3ccc(OC)cc3)nc2c1	-4.5%
CC(C)CCCNc1nc(N2CCOCC2)nc(N2CCOCC2)n1	3.3%

SMILES	inhibition
CCOc1cc(CNc2ccc(S(N)(=O)=O)cc2)cc(Cl)c1OC	3%
O=[N+]([O-])c1ccc(O)c2cccnc12	-10.1%
COc1cc2c(cc1OC)C(=S)NC1(CCCC1)C2	-19.1%
CCC1(C)SC(N)=NN1C(C)=O (stereo not given)	7.1%
CCOC(=O)C1C(c2ccc(O)c(OCC)c2)NC(=S)NC1(O)C(F)(F)F (stereo not given)	-6.6%
CCOC(=O)Cc1csc(NC(=O)NC2(C(F)(F)F)Oc3ccccc3O2)n1	22.4%
COc1ccc(C(=O)Nc2ccc(Cl)c(S(=O)(=O)Nc3ccccc3OC)c2)cc1	16.8%
Cc1ccc(NCc2ccc(O)c3ncccc23)cc1	50.8% (active)
CCOC(=O)N1CCN(S(=O)(=O)c2cc(C)c(C)cc2C)CC1	-3.8%
O=C(O)CSc1ncccn1	-18.2%
Cc1ccc(N(C(=O)c2cc3ccccc3oc2=O)C2C=CS(=O)(=O)C2)cc1 (stereo not given)	13.3%
Nc1ncnc2nc(SCc3ccccc3)[nH]c12	9.5%
C=CCn1c(C)nc2ccccc2c1=O	10%
CCOC(=O)C1CCCN(C(=O)c2ccc(Cl)c(S(=O)(=O)N3CCCCCC3)c2)C1 (stereo not given)	-22.1%
Cc1ccc(NS(=O)(=O)c2ccccc2[N+](=O)[O-])cc1C	-10.7%
Cc1cc2cc(C=C(C#N)C#N)c(Cl)nc2cc1C	20.3%
CCc1ccccc1N(C(=O)Cn1nnc2ccccc21)C(C(=O)NCCOC)c1ccco1 (stereo not given)	3.9%
CC(NC(=O)c1sc2cc([N+](=O)[O-])ccc2c1Cl)C(C)(C)C (stereo not given)	57.2% (active)
CC(=O)N1C(C)(C)CC(=NOS(=O)(=O)c2ccccc2)CC1(C)C	-17.4%
CN1C=C/C(=C\c2cc[n+](C)c3ccccc23)c2ccccc21	59.2% (active)
COc1ccc(C(=O)Nc2ccc3c(c2)nc(CN2CCCC2)n3C)cc1	9.7%
O=C(Nc1cccc(O)c1)c1noc2c1CCCCC2	-1.4%
COc1ccc(CCNC(=O)c2nnn(CC(=O)Nc3cccc(F)c3)c2N)cc1OC	-0.3%
O=C(O)CC1S/C(=N/N=C/c2ccc(-c3ccccc3[N+](=O)[O-])o2)NC1=O (stereo not given)	68.4% (active)
O=C(CSc1nc2ccccc2c(=O)n1CCCN1CCOCC1)N1CCN(c2ccccc2)CC1	-4.4%

SMILES	inhibition
Cc1ccc(C)c(C(=O)NC2CC(C)(C)NC(C)(C)C2)c1	2.7%
COc1ccc(/C(O)=C2\C(=O)C(=O)N(CCN(C)C)C2c2cc(OC)c(OC)c(OC)c2)c(C)c1 (stereo not given)	-21.3%
CC[n+]1ccc(/C=C/c2ccc(N(C)C)cc2)c2ccccc21	1%
O=C(CNC(=O)c1ccc(S(=O)(=O)N2CCCC2)cc1)N/N=C/c1ccc(Cl)cc1Cl	9.4%
CCOC(=O)c1c(-c2ccc(C)s2)csc1N	62.1% (active)
CCCCN=C1C([N+](=O)[O-])=CC=C2C1=NC1(CCCCC1)N2O	31.3%
O=C(NCc1ccccc1)c1sc(=S)n2c1[nH]c(=O)c1ccccc12	4.9%
C=CCOC(=O)C1=C(C)NC(SCC(=O)NC(=O)OCC)=C(C#N)C1c1cccnc1 (stereo not given)	-29.7%
NC1=NC(=Nc2ccc(Br)cc2)c2ccccc21	-7.2%
O=C(CSc1n[nH]c(=O)[nH]c1=O)Nc1ccc(C(=O)O)cc1	-8.4%
CCOC(=O)c1c(NC(=O)CSc2nnnn2-c2ccc(OC)cc2)sc(C)c1C	60% (active)
O=[N+]([O-])c1ccc(Cl)c(/C=N/NC(=S)Nc2ccccc2)c1	66.2% (active)
Cc1ccc(C(c2nnnn2C(C)(C)C)N2CCC(C)CC2)cc1 (stereo not given)	-7.6%
CCOC(=O)CSc1nc2ccc(S(=O)(=O)N3CCOCC3)cc2[nH]1	-11.2%
O=C(/C=C/c1ccc(Br)cc1)c1ccc(NC2=NCCCS2)cc1	1.6%
O=C(CCCc1c[nH]c2ccccc12)NCC1COc2ccccc2O1 (stereo not given)	-0.7%
Cc1ccccc1NC(=O)C(NS(=O)(=O)c1ccc2c(c1)c(=O)n(C)c(=O)n2C)c1ccccc1 (stereo not given)	-1.4%
CC(=O)Nc1ccc(NC(=S)Nc2ccc(F)cc2)cc1	3.2%
COCCCNC(=S)N/N=C/c1ccc(N(C)C)cc1	1%
Cc1ccc(-n2c(=O)[nH]c3ncccc3c2=O)cc1	12.9%
C=CCNc1nc(NCc2ccccc2)c(C#N)c2c1CN(C)CC2	54.4% (active)
NS(=O)(=O)c1ccc(NCc2c(F)cccc2Cl)cc1	-1.9%
Cc1nc([N+](=O)[O-])nn1C12CC3CC(CC(Cl)(C3)C1)C2	4.8%
Cc1cc2n(n1)SC(Nc1cccc3ccccc13)N2 (stereo not given)	56.1% (active)
CC1CCCN(Cc2c(O)ccc3c(=O)c(-c4nc5ccccc5s4)c(N)oc23)C1 (stereo not given)	6.9%
